# According to ChEMBL document CHEMBL1157539, “Thousands of chemical starting points for antimalarial lead identification” (Nature, 2010):
# System: Plasmodium falciparum
# Assay: GSK_TCMDC: Inhibition of Plasmodium falciparum 3D7 in whole red blood cells, using parasite LDH activity as an index of growth. Test compounds present at 2uM
# Format: functional
row,SMILES,Inhibition [%]
1,COc1c(C2CCN(CCN3CCC(CNC(=O)c4ccc(-c5ccc(C#N)cc5)cc4)CC3)CC2)ccc2c1CCCC2,100
2,CC(Oc1cc(-n2cnc3ccc(NC(=O)CCN4CCCCC4)cc32)sc1C(N)=O)c1ccccc1Cl (stereo not given),99
3,Cc1cc(O)c(CN(C)Cc2ccc3c(c2)OCO3)cc1C(C)C,98
4,COc1ccc2nccc([C@@H](O)CN3CCC(NC(=O)c4ccc(CN5CCN(c6cccc(C)c6)CC5C)cc4)CC3)c2c1 (stereo not given in full),97
5,Nc1ccc(-c2nc3cc(Oc4ccc5[nH]c(-c6ccc(N)cc6)nc5c4)ccc3[nH]2)cc1,100
6,COc1ccc2nccc([C@@H](O)CN3CCC(NCCOc4cc(F)cc(F)c4)CC3)c2c1.O=C(O)C(=O)O,100
7,O=C(NCC1CCC(CNCCCc2ccccc2)CC1)c1cc(Cl)cc(Cl)c1 (stereo not given),89
8,O=C(Nc1ccc(Cl)c(Cl)c1)Nc1ccc(F)c([N+](=O)[O-])c1,100
9,Cc1cccc(CN2CCN(c3ncc(C(=O)NC4CC4)cc3Cl)CC2)c1.O=C(O)C(F)(F)F,84
10,Brc1ccccc1CNc1ccnc(NCCn2ccnc2)n1,99
11,O=C(Nc1cccc(-c2ccc(CN3CCC(O)CC3)cc2)c1)c1ccc(Cl)cc1.O=C(O)C(F)(F)F,95
12,COC(=O)C(NC(=O)c1ccc(-c2ccc(-c3nc4ccccc4[nH]3)s2)cc1)c1ccc(O)cc1 (stereo not given),83
13,COc1ccc2nccc([C@@H](O)CN3CCC(NCc4ccc5c(c4)sc(=O)n5C)CC3)c2c1.O=C(O)C(=O)O,100
14,COc1ccc2cc(C(c3nnnn3CC3CCCO3)N3CCc4ccccc43)c(=O)[nH]c2c1 (stereo not given),94
15,Cc1c(C)n(Cc2ccccc2)c2ncnc(OC3CCN(CC(=O)NCC4CC4)CC3)c12,92
16,Cc1c(OC(C)C)nc2ccccc2c1C(=O)N[C@H](c1cccc(F)c1)C1CC1,83
17,Cc1[nH]c2ccccc2c(=O)c1Br,94
18,Cc1cc(Cl)ccc1NC(=O)NCCCCCN1CCC(c2c[nH]c3ccccc23)CC1,91
19,Nc1nc(N)c2c(Cc3ccccc3)cccc2n1,94
20,COc1ccc2nccc([C@@H](O)CN3CCC(NC(=O)/C=C/c4cc(F)cc(NC(C)=O)c4)CC3)c2c1,97

row,SMILES,Inhibition [%]
1,Nc1ccn([C@@H]2O[C@H](COC(c3ccccc3)(c3ccccc3)c3ccccc3)[C@@H](O)[C@@H]2O)c(=O)n1,93
2,Cc1ccn2cc(-c3ccc(NC(=O)c4ccc(Br)o4)cc3)nc2c1,98
3,COc1cccc(-c2[nH]c3ccccc3c2CN2CCC(c3c(C)cccc3C)CC2)c1,99
4,O=C(Nc1ccccc1)c1ccc(-c2cc3ccncc3cc2OC2CCNCC2)s1,100
5,COc1cccc(CC(=O)N2CCC(n3c(C)nc4ccc(F)cc43)CC2)c1,100
6,COc1ccc(Nc2nccc(N3CCC(NC(=O)C(C)c4ccc(Cl)cc4)CC3)n2)cc1 (stereo not given),94
7,CC(C)CCN1CCCN(Cc2ccc(C(=O)Nc3ccc(F)c(F)c3)cc2)CC1.O=C(O)C(F)(F)F,88
8,Cc1cc(C(=O)Nc2ccc(-c3nc4ccccc4[nH]3)cc2)ccc1[N+](=O)[O-],100
9,CN(C)CCOc1ccc(/C(=C(/CCCn2ccnc2)c2ccccc2)c2ccc(O)cc2)cc1,100
10,O=C(OCc1ccccc1)N1CCc2c([nH]c3ccccc23)C1CCC(F)(F)F (stereo not given),94
11,O=C(Nc1ccc(CN2CCCCC2)cc1)c1ccc(COc2ccc([N+](=O)[O-])cc2)o1,86
12,CN1CCCN(Cc2cccc(-c3cccc(NC(=O)c4ccc(Cl)cc4)c3)c2)CC1.O=C(O)C(F)(F)F,100
13,COc1ccc(-c2ccc(NC(=O)c3cccc(Cl)c3)cc2)cc1CN1CCN(C)CC1.O=C(O)C(F)(F)F,90
14,CC(C)COc1ccc(Cl)cc1Cc1nc(-c2nc3ccc(N4CCN(C)CC4)nc3[nH]2)cs1.Cl,99
15,CCCCN(Cc1cnccc1-c1ccc(Br)cc1)c1ccc(C(O)(C(F)(F)F)C(F)(F)F)cc1.O=C(O)C(F)(F)F,87
16,COc1cccc(-c2cccc(NC(=O)C3CCN(Cc4ccc(O)cc4)CC3)c2)c1,97
17,C#CC[C@@H](NC(N)=O)C(=O)O,97
18,C=C[C@]1(C)C[C@@H](OC(=O)c2cncn(COC)c2=O)[C@]2(C)[C@H](C)CC[C@]3(CCC(=O)[C@H]32)[C@@H](C)[C@@H]1O,96
19,C=CCOC(=O)N1CCC(CNCc2ccc(-c3cccc(-c4nc5cc(F)ccc5[nH]4)c3)cc2)C1.O=C(O)C(F)(F)F (stereo not given),100
20,Cc1cc(C(=O)Nc2ccc3c(c2)CCN3C2CCN(Cc3csc4ccccc34)C2)no1 (stereo not given),96
